Screens: PubChem, National Center for Advancing Translational Sciences (NCATS)
NPSR antagonist: neuropeptide S receptor (human) antagonism, cAMP | Q6W5P4 | CHO-NPSR cells, cAMP TR-FRET, antagonist mode | Potency, µM (highest dose often 38.3 µM), usual class: inhibitors | hit rate 1% among 220,000 | AID 1461; note: nearly all actives have a fitted effect of over 50% in size
JMJD2E inh: inhibitors of human JMJD2E histone demethylase | B2RXH2 | JMJD2E catalytic domain, FDH-coupled NADH fluorescence (FDH is formaldehyde dehydrogenase) | Potency, µM (series often up to 57.1 µM), actives largely listed as inhibitors | hit rate 1.6% among 230,000 | AID 2147; active = well fitted inhibition curve with a large enough effect, not every such curve was filed as active; inconclusive = small, poorly fitted or top-dose-only effect, or another doubt; inactive = no such curve, though single readings can be large or run the other way; note: nearly all actives have a fitted effect of over 50% in size
RGS12 GoLoco inh: inhibitors of human Gai1-RGS12 GoLoco interaction (red fluorophore). Gai1:RGS12 GoLoco peptide FP, rhodamine, 10 min. Potency, µM (doses to about 61.6 µM), usual class: inhibitors. P63096. hit rate 0.44% among 230,000; active = well fitted inhibition curve with a large enough effect, not every such curve was filed as active; inactive = no such curve, though single readings can be large or run the other way; note: nearly all actives have a fitted effect of over 30% in size
Sfp PPTase inh: Sfp phosphopantetheinyl transferase inhibition; Potency, µM, usual class: inhibitors; Biochemical Sfp PPTase activity, qHTS; Q9F4F7; hit rate 3.5% among 310,000;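 note: the enzyme is Sfp with the accession as filed and its product quenches rhodamine fluorescence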
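With Hepes-Na pH 7.6 buffer containing 10 mM MgCl2, Sfp (15 nM) modified BHQ-2-YbbR (12.5 uM) using rhodamine-CoA (5 uM). Two reads 30 minutes apart at 525/598 nm yielded each well's rate.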
ALDH1A1 block: ALDH1A1 (human) enzyme inhibition. hit rate 7.3% among 220,000. AID 1030. Potency, µM (doses to about 75.3 µM), usual class: inhibitors. Purified ALDH1A1, NADH fluorescence, propionaldehyde substrate; active = well fitted inhibition curve with a large enough effect, not every such curve was filed as active; inconclusive = small, poorly fitted or top-dose-only effect, or another doubt; inactive = no such curve, though single readings can be large or run the other way
Target sequence (P00352 whole entry, looked up): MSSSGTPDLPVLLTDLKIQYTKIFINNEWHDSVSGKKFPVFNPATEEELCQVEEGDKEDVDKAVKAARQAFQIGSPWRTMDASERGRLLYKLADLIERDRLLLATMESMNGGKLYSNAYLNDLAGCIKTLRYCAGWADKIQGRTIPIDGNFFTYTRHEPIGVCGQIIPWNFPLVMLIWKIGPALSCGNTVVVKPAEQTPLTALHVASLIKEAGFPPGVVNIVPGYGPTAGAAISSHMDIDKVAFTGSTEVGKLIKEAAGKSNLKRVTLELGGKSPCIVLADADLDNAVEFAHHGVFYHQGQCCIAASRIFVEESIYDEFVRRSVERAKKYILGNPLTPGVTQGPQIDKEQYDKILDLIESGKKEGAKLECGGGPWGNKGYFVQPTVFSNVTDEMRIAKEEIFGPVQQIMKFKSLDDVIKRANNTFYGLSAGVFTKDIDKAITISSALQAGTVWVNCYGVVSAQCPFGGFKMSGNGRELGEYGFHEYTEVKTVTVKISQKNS
FBPA coupling cs: counter-screen for Giardia aldolase inhibitors: coupling enzyme system; coupling enzyme system counterscreen, AmpLite Red fluorescence; activity change, negative = inhibition, % at 58.2 µM, hits read low; hit rate 0.67% among 290,000; AID 2472; in the data active = activity change below about -30%
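Counterscreen lacking aldolase: glyceraldehyde-3-phosphate coupling-enzyme reagent preincubated 10 min at RT with compound (at 57.5 uM final), then substrate/coupling system with AmpLite Red added; fluorescence read at 525/598 nm after 20 min RT.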
Sfp inh conf: Sfp phosphopantetheinyl transferase inhibition, confirmation. shares compounds with Sfp PPTase inh. Sfp PPTase enzymatic assay, qHTS titration. Potency, µM (highest dose often 114 µM), hits mostly inhibitors. hit rate 79% among 380. AID 2701
Sfp PPTase gel: Inhibits B. subtilis Sfp phosphopantetheinylation; shares compounds with Sfp PPTase inh; purified Sfp, gel-based phosphopantetheinylation read-out; Potency, µM, most hits filed as inhibitors; hit rate 20% among 210; AID 2707;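 active = potency below 100 µM; inconclusive = dose-dependent response but potency above 100 µM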;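 note: potency is an IC50 for inhibitors of Sfp transfer activity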
Each line names hits and unclear results; the compound was inactive in the other large screens (follow-up assays come after a bar, where shown). Rows were chosen to be rich in hits. Some 8.5% of all compounds tested hit in one or more screens of this group. Unless noted, calls come from the whole dose curve; as a rule, active = well fitted curve in the direction sought with a large enough effect; inconclusive = small, poorly fitted or top-dose-only effect, or another doubt; inactive = no such curve, though single readings can be large; an effect the other way counts as inactive or inconclusive.

NC(=O)c1ccc(NC(=O)CN2CCN(Cc3ccccc3)CC2)cc1	none (no result: NPSR antagonist, JMJD2E inh, RGS12 GoLoco inh, ALDH1A1 block)
c1ccc(CCc2nn3c(Cn4cnc5ccccc54)nnc3s2)cc1	Sfp PPTase inh 10µM, ALDH1A1 block 3.55µM | Sfp inh conf 13.2µM
CCn1c(C)nc2cc(C(=O)N/N=C/c3cccc(OC)c3O)ccc21	none
CC(=O)c1ccc(OC(=O)CCc2nc3ccccc3s2)cc1	Sfp PPTase inh 15.8µM | Sfp inh conf 33.2µM | Sfp PPTase gel inconclusive
c1ccc(CCc2nn3c(Cn4nnc5ccccc54)nnc3s2)cc1	Sfp PPTase inh 12.6µM, ALDH1A1 block 3.55µM | Sfp inh conf 41.8µM
COC(=O)c1sccc1NS(=O)(=O)c1ccccc1	none (no result: NPSR antagonist, JMJD2E inh, RGS12 GoLoco inh, ALDH1A1 block)
CCOc1ccccc1NC(=O)c1c(NC(=O)CCC(=O)O)sc2c1CCCCC2	Sfp PPTase inh 12.6µM, ALDH1A1 block inconclusive | Sfp inh conf 23.5µM | Sfp PPTase gel inactive
CCCCNC(=O)C(=O)N/N=C/c1ccc(OCC(=O)Nc2cccc(OC)c2)c(OC)c1	JMJD2E inh inconclusive, ALDH1A1 block inconclusive
Fc1ccccc1C1CC(c2ccco2)=Nc2ccccc2S1 (configuration not stated)	JMJD2E inh 28.2µM, Sfp PPTase inh 3.55µM (no result: ALDH1A1 block) | Sfp inh conf 33.2µM | Sfp PPTase gel inactive
CCOc1ccc2[nH]c3c(NCC(C)C)ncnc3c2c1	none (no result: NPSR antagonist, JMJD2E inh, RGS12 GoLoco inh, ALDH1A1 block)
Clc1ccccc1-c1nnc2sc(CCc3ccccc3)nn12	Sfp PPTase inh 12.6µM, ALDH1A1 block 3.98µM | Sfp inh conf 11.8µM
O=C(COC(=O)c1ccco1)Nc1ccc2c(c1)OCCO2	none
Cc1ccn2c(Nc3ccc4c(c3)OCO4)c(-c3ccccn3)nc2c1	Sfp PPTase inh 2.82µM | Sfp inh conf inconclusive | Sfp PPTase gel inactive
CC(C)(C)c1cc(=O)n(-c2ccccc2)[nH]1	Sfp PPTase inh inconclusive, ALDH1A1 block inconclusive
Oc1ccc2ccccc2c1CN(Cc1c(O)ccc2ccccc12)C1CCCCC1	ALDH1A1 block inconclusive (no result: NPSR antagonist, JMJD2E inh, Sfp PPTase inh, FBPA coupling cs)
Cc1cc(C)nc(SCNC(=O)c2ccccc2)n1	Sfp PPTase inh 7.94µM | Sfp inh conf 52.7µM | Sfp PPTase gel inactive
COc1cccc(N/C(=N/C(=S)Nc2ccc(C)cc2C)Nc2nc(C)cc(C)n2)c1	Sfp PPTase inh inconclusive (no result: ALDH1A1 block)
O=C(O)COCc1nc2ccccc2s1	Sfp PPTase inh 25.1µM (no result: ALDH1A1 block) | Sfp inh conf inactive | Sfp PPTase gel inconclusive
CC1CCCN(C(=O)c2nn(C)c3c2CSc2ccccc2-3)C1 (configuration not stated)	Sfp PPTase inh 44.7µM (no result: NPSR antagonist, JMJD2E inh, RGS12 GoLoco inh, ALDH1A1 block) | Sfp inh conf 52.7µM
CC1CCC2C(=O)N(c3ccccc3OC(=O)c3ccccc3F)C(=O)C2C1 (configuration not stated)	none
COc1ccc(C(=O)C2CCCN(C(=O)CCc3scnc3C)C2)c(C)c1 (configuration not stated)	JMJD2E inh inconclusive, Sfp PPTase inh 12.6µM, ALDH1A1 block inconclusive | Sfp inh conf inactive
CCOC(=O)c1ccc(NC(=O)c2c(NC(=O)CCC(=O)O)sc3c2CCCCC3)cc1	Sfp PPTase inh 11.2µM, ALDH1A1 block 15.8µM | Sfp inh conf 11.8µM | Sfp PPTase gel inactive
Cc1ccc(S(=O)(=O)NNC(=O)Nc2ccccc2F)c(C)c1	none (no result: NPSR antagonist, JMJD2E inh, RGS12 GoLoco inh, ALDH1A1 block, FBPA coupling cs)
O=C1C2C3C=CC(C3=C(c3ccccc3)c3ccccc3)C2C(=O)N1CCO (configuration not stated)	ALDH1A1 block inconclusive
CCOc1ccc2[nH]cc(-c3csc(N)n3)c2c1	none (no result: NPSR antagonist, JMJD2E inh, RGS12 GoLoco inh, ALDH1A1 block)
COc1ccccc1CNC(=O)Nc1cccs1	Sfp PPTase inh 3.98µM, ALDH1A1 block inconclusive | Sfp inh conf 23.5µM
Cc1ccccc1-n1ncc2c1CC(C)(C)CC2NC(=O)CCCN1CCCC1=O (configuration not stated)	none (no result: NPSR antagonist, JMJD2E inh, RGS12 GoLoco inh, ALDH1A1 block, FBPA coupling cs)
CCC(=O)O[C@@]1(C(=O)CCl)C(C)CC2C3CCC4=CC(=O)C=C[C@@]4(C)[C@]3(F)C(O)C[C@]21C (some centres not stated)	none (no result: NPSR antagonist)
CC(C)N(CCC(=O)c1ccc2ccccc2c1)Cc1ccccc1	JMJD2E inh 35.5µM, Sfp PPTase inh 3.98µM, ALDH1A1 block 0.282µM | Sfp inh conf 14.8µM | Sfp PPTase gel inconclusive
